Source: PubChem BioAssay AID1159580 (chemical genetic matrix, 2015)
The whole screen tested about 5,500 compounds, of which about 2,000 (36%) were called active. Inconclusive results (about 18%) are left out. No stated cut-off is given here; in the data, active means normalized growth mostly below about 0.91 (no sharp cut-off); inconclusive means no clear call, values can overlap the other calls; inactive means mostly above about 0.92. The list shows a part of the results.

Assay: chemical genetic growth profiling, strain panel (AID 1159580);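 further: tested at 20 µM; growth read once vehicle control cultures reached saturation at 30 °C; 1 = growth at the plate median or of vehicle wells; lower values mean less growth of the strain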
Settings: S. cerevisiae deletion strains, growth OD
[1] = locus YAL013W, strain DEP1, hits give low values
[2] = locus YBR229C, strain ROT2, hits give low values
[3] = locus YDL101C, strain DUN1, hits give low values
[4] = locus YDR150W, strain NUM1, hits give low values
[5] = locus YEL061C, strain CIN8, hits give low values
[6] = locus YGR078C, strain PAC10, hits give low values
[7] = locus YHR030C, strain SLT2, hits give low values
[8] = locus YHR087W, strain rtc3, hits give low values
[9] = locus YJL187C, strain SWE1, hits give low values
[10] = locus YJR043C, strain POL32, hits give low values
[11] = locus YJR075W, strain HOC1, hits give low values
[12] = locus YKL190W, strain CNB1, hits give low values
[13] = locus YLR039C, strain RIC1, hits give low values
[14] = locus YLR058C, strain SHM2 (second series), hits give low values
[15] = locus YLR085C, strain ARP6, hits give low values
[16] = locus YLR262C, strain YPT6, hits give low values
[17] = locus YML094W, strain GIM5, hits give low values
[18] = locus YMR219W, strain ESC1, hits give low values
[19] = locus YMR263W, strain SAP30, hits give low values
[20] = locus YNL153C, strain GIM3, hits give low values
[21] = locus YNL298W, strain CLA4 (second series), hits give low values
[22] = locus YNL322C, strain KRE1, hits give low values
[23] = locus YNR030W, strain Alg12, hits give low values
[24] = locus YPL055C, strain LGE1, hits give low values
[25] = locus YPL241C, strain CIN2, hits give low values
[26] = locus YPR135W, strain CTF4, hits give low values

Measured: normalized growth

Cc1c(C)c(C)c(CSc2nc3ccccc3[nH]2)c(C)c1C
inactive: [1] 1.01 | [2] 1.02 | locus YCL061C, strain MRC1, hits give low values 1.04 | [3] 1.03 | locus YDL134C, strain PPH21, hits give low values 1.02 | [4] 1.02 | [5] 1.03 | [6] 1.03 | [7] 1.08 | [8] 1.04 | [9] 1.01 | [10] 1.04 | [11] 1.07 | [12] 1.03 | [13] 1.02 | [14] 1.06 | [15] 1.01 | [16] 1.03 | [17] 1.03 | [18] 1.01 | [19] 1.03 | [20] 1.05 | [21] 1.05 | [22] 1.02 | [23] 1.03 | [24] 1.08 | [25] 1.03 | [26] 1.26

N#Cc1cccc(CSC2=NCN(C3CC3)CN2)c1
inactive: [1] 1 | [2] 1.01 | [3] 0.98 | [4] 0.934 | [5] 1.02 | [6] 0.996 | [7] 1 | [8] 1.03 | [9] 1 | [10] 0.979 | [11] 0.989 | [12] 1.01 | [13] 1.05 | [14] 1.01 | [15] 0.993 | [16] 1.04 | [17] 1.01 | [18] 1.01 | [19] 0.952 | locus YMR307W, strain GAS1, hits give low values 0.978 | [20] 0.997 | [21] 1.02 | [22] 0.999 | [23] 1.02 | [24] 0.886 | [25] 1.01 | [26] 1

N#Cc1cccc(CSc2nc3ccc(C(F)(F)F)cc3[nH]2)c1
inactive: locus YAR019C, strain CDC15, hits give low values 0.965 | locus YBL105C, strain PKC1, hits give low values 0.968 | locus YBR135W, strain CKS1, hits give low values 0.973 | locus YBR136W, strain MEC1, hits give low values 0.968 | locus YBR160W, strain CDC28, hits give low values 0.968 | locus YDL017W, strain CDC7, hits give low values 0.972 | locus YDL028C, strain MPS1, hits give low values 0.978 | [3] 0.969 | locus YDL108W, strain KIN28, hits give low values 0.973 | locus YDL132W, strain cdc53, hits give low values 0.976 | locus YDL214C, strain PRR2, hits give low values 0.893 | locus YDR052C, strain DBF4, hits give low values 0.962 | locus YDR054C, strain cdc34, hits give low values 0.962 | locus YDR226W, strain ADK1, hits give low values 0.969 | locus YDR477W, strain SNF1, hits give low values 0.903 | locus YER123W, strain YCK3, hits give low values 0.881 | locus YER133W, strain GLC7, hits give low values 0.895 | locus YFL009W, strain cdc4, hits give low values 0.974 | locus YFL029C, strain CAK1, hits give low values 0.966 | locus YFR003C, strain YPI1, hits give low values 0.97 | locus YFR019W, strain FAB1, hits give low values 0.936 | locus YFR028C, strain CDC14, hits give low values 0.971 | locus YGR040W, strain KSS1, hits give low values 0.908 | locus YGR052W, strain FMP48, hits give low values 0.938 | locus YGR092W, strain DBF2, hits give low values 0.933 | [7] 0.858 | locus YHR079C, strain IRE1, hits give low values 0.851 | locus YHR082C, strain KSP1, hits give low values 0.965 | locus YHR205W, strain SCH9, hits give low values 0.898 | locus YIL147C, strain SLN1, hits give low values 0.972 | locus YJL095W, strain BCK1, hits give low values 0.901 | locus YJL128C, strain PBS2, hits give low values 0.909 | locus YJL157C, strain FAR1, hits give low values 0.89 | locus YJR016C, strain ILV3, hits give low values 0.97 | locus YJR066W, strain TOR1 (second series), hits give low values 0.848 | locus YJR066W, strain TOR1, hits give low values 0.935 | locus YKL048C, strain ELM1, hits give low values 0.963 | locus YKL067W, strain YNK1, hits give low values 0.889 | locus YKL101W, strain HSL1, hits give low values 0.901 | locus YKL193C, strain SDS22, hits give low values 0.973 | locus YKL203C, strain TOR2, hits give low values 0.937 | locus YLR133W, strain CKI1, hits give low values 0.898 | locus YLR403W, strain SFP1, hits give low values 0.907 | locus YML070W, strain DAK1, hits give low values 0.889 | locus YMR001C, strain CDC5, hits give low values 0.971 | locus YMR205C, strain PFK2 (second series), hits give low values 0.924 | locus YMR277W, strain FCP1, hits give low values 0.969 | locus YNL006W, strain LST8, hits give low values 0.97 | locus YNL020C, strain ARK1, hits give low values 0.892 | locus YNL161W, strain CBK1, hits give low values 0.965 | locus YNL183C, strain NPR1, hits give low values 0.92 | locus YNL207W, strain RIO2, hits give low values 0.966 | locus YNL222W, strain SSU72, hits give low values 0.976 | locus YNL307C, strain MCK1 (second series), hits give low values 0.89 | locus YOL078W, strain AVO1, hits give low values 0.974 | locus YOL136C, strain PFK27, hits give low values 0.858 | locus YOR061W, strain CKA2, hits give low values 0.9 | locus YOR119C, strain RIO1, hits give low values 0.962 | locus YOR231W, strain MKK1, hits give low values 0.871 | locus YOR329C, strain SCD5, hits give low values 0.96 | locus YPL031C, strain PHO85, hits give low values 0.88 | locus YPL153C, strain RAD53, hits give low values 0.899 | locus YPL204W, strain HRR25, hits give low values 0.877 | locus YPL209C, strain IPL1, hits give low values 0.967 | locus YPL256C, strain CLN2, hits give low values 0.882 | locus YPR025C, strain CCL1, hits give low values 0.972 | locus YPR106W, strain ISR1, hits give low values 0.956 | locus YPR111W, strain DBF20, hits give low values 0.946 | strain NNK1, hits give low values 0.944 | strain TSCII, hits give low values 0.965
active: locus YLR113W, strain HOG1, hits give low values 0.793
